# Measured values reported in PubChem BioAssay (EPA / NIEHS).
# Inconclusive results are not listed. Calls of active or inactive are those of the source. How the source made its calls, unless noted: active means hit-call score of the fitted dose curve at least 0.9, where 1 is the maximum; inconclusive means response in the unintended direction; inactive means score below 0.9.
# Legend:
# [1] = molecular target: Nucleoli Translocation, AR (gene 367) (UniProt P10275); assay: UPITT_HCI_U2OS_AR_TIF2_Nucleoli_Antagonist: University of Pittsburgh U2OS Androgen Receptor-Transcriptional Intermediary Factor 2 (AR-TIF2) Antagonism High Content Imaging Assay for Nucleoli Translocation (AID 2283997)
# Sequence of Nucleoli Translocation, AR (gene 367) (P10275 whole entry, looked up): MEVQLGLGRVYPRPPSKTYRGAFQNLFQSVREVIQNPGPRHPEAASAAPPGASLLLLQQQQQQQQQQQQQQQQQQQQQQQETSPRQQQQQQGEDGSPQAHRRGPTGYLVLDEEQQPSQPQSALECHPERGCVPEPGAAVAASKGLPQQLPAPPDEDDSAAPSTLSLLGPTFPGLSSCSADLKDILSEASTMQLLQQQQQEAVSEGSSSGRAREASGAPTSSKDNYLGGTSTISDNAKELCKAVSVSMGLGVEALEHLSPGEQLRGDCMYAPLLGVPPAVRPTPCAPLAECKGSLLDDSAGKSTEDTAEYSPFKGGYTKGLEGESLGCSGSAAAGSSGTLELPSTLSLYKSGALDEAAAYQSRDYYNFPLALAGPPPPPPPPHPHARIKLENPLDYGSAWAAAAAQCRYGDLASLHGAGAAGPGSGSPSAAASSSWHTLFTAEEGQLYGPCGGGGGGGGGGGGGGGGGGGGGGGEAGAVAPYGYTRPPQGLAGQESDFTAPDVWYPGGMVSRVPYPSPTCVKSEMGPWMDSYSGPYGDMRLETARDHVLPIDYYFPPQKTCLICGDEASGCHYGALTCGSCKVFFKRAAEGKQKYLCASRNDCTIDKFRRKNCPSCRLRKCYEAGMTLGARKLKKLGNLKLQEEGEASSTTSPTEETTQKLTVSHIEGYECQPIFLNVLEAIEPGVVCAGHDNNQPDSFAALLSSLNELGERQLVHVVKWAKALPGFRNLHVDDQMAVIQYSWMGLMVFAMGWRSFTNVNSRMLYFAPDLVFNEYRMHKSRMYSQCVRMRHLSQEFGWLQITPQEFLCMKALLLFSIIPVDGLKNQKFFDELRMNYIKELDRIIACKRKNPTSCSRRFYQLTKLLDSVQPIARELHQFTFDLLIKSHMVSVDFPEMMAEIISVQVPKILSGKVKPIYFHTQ
# In short: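 U2OS cells expressing RFP-tagged human AR and GFP-tagged TIF2 were imaged by high-content fluorescence microscopy for red AR signal in the nucleolar region. Compounds were screened at 20 uM final (0.2% DMSO), with activity fitted relative to DHT as baseline.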
# [2] = molecular target: Nucleoli Translocation, AR (gene 367) (UniProt P10275); assay: UPITT_HCI_U2OS_AR_TIF2_Nucleoli_Agonist: University of Pittsburgh U2OS Androgen Receptor-Transcriptional Intermediary Factor 2 (AR-TIF2) Agonism High Content Imaging Assay for Nucleoli Translocation (AID 2283998)
# In short: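 Nucleolar translocation of AR-RFP, with TIF2-GFP coexpressed in human osteosarcoma U2OS, imaged by high-content fluorescence. Compounds tested singly at 20 uM final, confirmed in triplicate, then titrated 0.195–50 uM final; gain-of-signal relative to DMSO.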
# [3] = molecular target: Ratio of Nucleoli Translocation and Cytoplasm, AR (gene 367) (UniProt P10275); assay: UPITT_HCI_U2OS_AR_TIF2_Nucleoli_Cytoplasm_Ratio_Agonist: University of Pittsburgh U2OS Androgen Receptor-Transcriptional Intermediary Factor 2 (AR-TIF2) Agonism High Content Imaging Assay for Ratio of Nucleoli Translocation and Cytoplasm (AID 2284000);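 further: hits raise the red nucleolar to cytoplasm ratio above vehicle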
# Sequence of Ratio of Nucleoli Translocation and Cytoplasm, AR (gene 367) (P10275 whole entry, looked up): as above
# In short: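 U2OS cells expressing RFP-tagged human AR and GFP-tagged TIF2 were imaged by high-content fluorescence microscopy. The endpoint is the ratio of nucleolar to cytoplasmic red fluorescence, fitted for gain of signal relative to DMSO. Concentration-response spanned 0.195 to 50 uM final (0.5% DMSO).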
# DIO1 (gene 1733) = assay: CCTE_GLTED_hDIO1: CCTE's human Deiodinase 1 (DIO1) Inhibition Assay, Great Lakes Toxicology and Ecology Division (GLTED) Lab (AID 2283987);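 further: isolated human DIO1 enzyme in a cell-free setup rather than cells; enzyme activity read as free iodide liberated from substrate via Sandell-Kolthoff colorimetry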
# In short: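 Inhibition read as reduced iodide release: after 3 h of human DIO1 with chemical, free iodide is quantified colorimetrically (Sandell-Kolthoff cerium/arsenic reaction). Triplicate plates, DMSO baseline.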
# [4] = CCTE_Simmons_MITO_basal_resp_rate: CCTE's HepG2 Seahorse XF Respirometric Screening Assay at Basal Respiratory State, Simmons Lab (AID 2284001; active means hit-call score of the fitted dose curve at least 0.9, where 1 is the maximum; inactive means score below 0.9); settings: actives raise or lower the signal
# In short: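 HepG2 cells were given test chemicals at 7 concentrations, 125 nM to 100 uM final, and oxygen consumption rate was read every 6 min (3 min mix, 3 min measure) over 72 min. Basal-phase OCR was fitted bidirectionally against DMSO.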
# [5] = CCTE_Simmons_MITO_inhib_resp_rate: CCTE's HepG2 Seahorse XF Respirometric Screening Assay at Inhibited Respiratory State [full ETC block], Simmons Lab (AID 2284006; active means hit-call score of the fitted dose curve at least 0.9, where 1 is the maximum; inactive means score below 0.9); settings: actives raise or lower the signal
# In short: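 HepG2 oxygen consumption was measured by Seahorse XF after compound, FCCP, then rotenone/antimycin A injections. Seven concentrations from 125 nM to 100 uM (final) were tested, with 6-min kinetic reads over 72 minutes. Inhibited-state OCR was fitted bidirectionally against DMSO.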
# [6] = CCTE_Simmons_MITO_viability: CellTiter-Glo Viability Assessment for CCTE's HepG2 Seahorse XF Respirometric Screening Assay [post-hoc], Simmons Lab (AID 2284007);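 on AC50: cells exposed to chemical for 90 min before the ATP read; actives lower ATP signal relative to DMSO baseline meaning reduced viability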
# In short: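 HepG2 cells exposed 90 min to 7 concentrations from 125 nM to 100 uM final, then ATP measured by luciferase luminescence. Three biological replicates per concentration; DMSO vehicle; dichlone control at 10 nM–100 uM.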
# [7] = molecular target: Ratio of Nucleoli Translocation and Cytoplasm, AR (gene 367) (UniProt P10275); assay: UPITT_HCI_U2OS_AR_TIF2_Nucleoli_Cytoplasm_Ratio_Antagonist: University of Pittsburgh U2OS Androgen Receptor-Transcriptional Intermediary Factor 2 (AR-TIF2) Antagonism High Content Imaging Assay for Ratio of Nucleoli Translocation and Cytoplasm (AID 2283999);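 further: antagonists lower the DHT-driven ratio of nucleolar to cytoplasmic red signal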
# In short: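 U2OS cells co-expressing RFP-tagged human AR and GFP-tagged TIF2, antagonist mode with DHT as baseline. Nucleolar-to-cytoplasmic red fluorescence ratio imaged by high-content microscopy; final compound 20 uM (0.2% DMSO) primary, 0.195–50 uM (0.5% DMSO) concentration-response.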
# [8] = CCTE_Harrill_HTTr_Apoptosis_PRF_DMEM_12hr: (Pilot) CCTE's 12-hour Apoptosis Assessment for the High-Throughput Transcriptomics (HTTr) Platform, in MCF-7 cells cultured in phenol red-free DMEM + 10% charcoal-stripped fetal bovine serum, Harrill Lab (AID 2283985; active means hit-call score of the fitted dose curve at least 0.9, where 1 is the maximum; inactive means score below 0.9)
# In short: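 MCF-7 cells in phenol red-free DMEM with 10% charcoal-stripped FBS, eight-point dilution series, 12 h exposure. Caspase-3/7 activation imaged by high content imaging with CellEvent Green reagent; bidirectional fit vs DMSO.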
# [9] = CCTE_Harrill_HTTr_Apoptosis_PRF_DMEM_24hr: (Pilot) CCTE's 24-hour Apoptosis Assessment for the High-Throughput Transcriptomics (HTTr) Platform, in MCF-7 cells cultured in phenol red-free DMEM + 10% charcoal-stripped fetal bovine serum, Harrill Lab (AID 2283986; active means hit-call score of the fitted dose curve at least 0.9, where 1 is the maximum; inactive means score below 0.9)
# Source text: This is a cell-based assay that evaluates apoptosis using high content imaging to evaluate activation of caspase-3/7 using the CellEvent Caspase 3/7 Green detection reagent in 384-well format.One of seven assay components measured from the CCTE_Harrill_HTTr_Apoptosis assay. This was part of a pilot experiment. This is a cell-based assay that evaluates apoptosis in MCF-7 cells cultured in phenol red-free DMEM + 10% charcoal-stripped fetal bovine serum. High content imaging is used to evaluate activation of caspase-3/7 using the CellEvent Caspase 3/7 Green detection reagent. Measurements are taken at 24 hours after chemical dosing in 384-well format.The assay component endpoint CCTE_Harrill_HTTr_Apoptosis_PRF_DMEM_24hr was analyzed with bidirectional fitting relation to DMSO as the negative control and baseline of activity. Using a type of viability reporter, gain-of-signal activity can be used to evaluate activation of caspase-3/7 using the CellEvent Caspase 3/7 Green detection reagent to understand changes in apoptosis. To generalize the intended target to other relatable targets, this assay endpoint is annotated to cell cycle, where the subfamily is apoptosis.
# Chemicals were tested in MCF7 cells in an eight point dilution series with a twenty-four hour exposure duration.
smiles,measurement,setting,value
CC(C)(O)c1cnn2c(-c3ccc(F)c(-c4c(F)cccc4C#N)c3)cnc2n1,outcome,[1],inactive
same,outcome,[2],inactive
same,outcome,[3],inactive
CN(C)[C@@H]1C(=O)C(C(N)=O)=C(O)[C@@]2(O)C(=O)C3=C(O)c4c(O)cccc4[C@@](C)(O)[C@H]3C[C@@H]12,AC50,DIO1 (gene 1733),56.9 µM (active)
CC(C)COC(=O)c1ccccc1C(=O)OCC(C)C,AC50,[4],56.3 µM (active)
same,outcome,[5],inactive
same,outcome,[6],inactive
CC(C)(C)C(O)(CCc1ccc(Cl)cc1)Cn1cncn1 (stereo not given),AC50,[4],39.6 µM (active)
same,outcome,[5],inactive
same,outcome,[6],inactive
O=[N+]([O-])C(Br)(CO)CO,AC50,[1],31.8 µM (active)
same,outcome,[2],inactive
same,outcome,[7],inactive
same,outcome,[3],inactive
C[N+](C)(C)CC1CO1 (stereo not given),outcome,[2],inactive
same,outcome,[7],inactive
same,outcome,[3],inactive
CCC(C)c1ccc(O)cc1 (stereo not given),AC50,[4],44.3 µM (active)
same,outcome,[5],inactive
CCOC(=O)[C@]1(c2ccccc2)Oc2ccccc2[C@@H]1N,AC50,[4],43.2 µM (active)
same,outcome,[5],inactive
same,outcome,[6],inactive
CC(C)(OOC(C)(C)c1ccccc1)c1ccccc1,AC50,[1],38.5 µM (active)
same,outcome,[7],inactive
same,outcome,[3],inactive
CCNS(=O)(=O)C(F)(F)C(F)(F)C(F)(F)C(F)(F)C(F)(F)C(F)(F)C(F)(F)C(F)(F)F,outcome,[1],inactive
same,outcome,[3],inactive
CCCCC(CC)COC(=O)c1ccc(C(=O)OCC(CC)CCCC)c(C(=O)OCC(CC)CCCC)c1 (stereo not given),outcome,[1],inactive
same,outcome,[7],inactive
same,outcome,[3],inactive
COP(=S)(OC)SCN1C(=O)c2ccccc2C1=O,AC50,DIO1 (gene 1733),50.9 µM (active)
Nc1ccc([N+](=O)[O-])cc1,outcome,[1],inactive
same,outcome,[3],inactive
O=C(Nc1ccccc1)c1ccccc1I,outcome,[1],inactive
same,outcome,[2],inactive
same,outcome,[7],inactive
same,outcome,[3],inactive
Cc1cc(N=Nc2ccccc2C)ccc1N,AC50,[1],26.1 µM (active)
same,AC50,[2],77.9 µM (active)
same,outcome,[7],inactive
same,AC50,[3],84.9 µM (active)
same,AC50,[4],25 µM (active)
same,outcome,[5],inactive
same,outcome,[6],inactive
CNC(=O)Oc1cccc2c1OC(C)(C)C2,outcome,[1],inactive
same,outcome,[7],inactive
COC(=O)Nc1nc2ccccc2[nH]1,outcome,[2],inactive
[Cl-].[Cl-].[Hg+2],AC50,[4],36.7 µM (active)
same,AC50,[5],50 µM (active)
same,AC50,[6],15.3 µM (active)
Oc1ccc2ccc3cccc4ccc1c2c34,AC50,DIO1 (gene 1733),100 µM (active)
CO[C@@H]1[C@H](OC(=O)NC(=O)CCl)CC[C@]2(CO2)[C@H]1[C@@]1(C)O[C@@H]1CC=C(C)C,AC50,DIO1 (gene 1733),17.8 µM (active)
same,outcome,[1],inactive
same,outcome,[2],inactive
same,outcome,[7],inactive
same,outcome,[3],inactive
C[C@]12C=CC3=C4CCC(=O)C=C4CC[C@H]3[C@@H]1CC[C@@H]2O,AC50,[2],0.00188 µM (active)
same,AC50,[3],0.00266 µM (active)
same,outcome,[4],inactive
same,outcome,[5],inactive
CS(=O)(=O)NC(=O)c1cc(Oc2ccc(C(F)(F)F)cc2Cl)ccc1[N+](=O)[O-],outcome,[8],inactive
same,outcome,[9],inactive
CCCCCCCCn1sccc1=O,AC50,DIO1 (gene 1733),54 µM (active)
same,outcome,[4],inactive
same,outcome,[5],inactive
same,AC50,[6],74.4 µM (active)
CCC[CH2][Sn]([Cl])([CH2]CCC)[CH2]CCC,AC50,[4],4.86 µM (active)
same,outcome,[5],inactive
same,AC50,[6],11.9 µM (active)
Nc1ccc(N=Nc2ccccc2)cc1,outcome,[4],inactive
same,outcome,[5],inactive
same,outcome,[6],inactive
O=C1CCCO1,outcome,[1],inactive
CC(C)N(Cc1ccccc1)C(=O)C(C)(C)C,outcome,[1],inactive
same,outcome,[7],inactive
same,outcome,[3],inactive
same,AC50,[4],35.6 µM (active)
same,outcome,[5],inactive
same,outcome,[6],inactive
COc1cc(C=O)cc2c1[C@H](COC(N)=O)[C@]1(OC(C)=O)ON2C[C@H]2[C@@H]1N2C(C)=O,outcome,[4],inactive
same,outcome,[5],inactive
Nc1ccc(Cl)cc1N,outcome,[1],inactive
same,outcome,[2],inactive
same,outcome,[7],inactive
same,outcome,[3],inactive
